Assay results published in the supplement of paper PMC10037445.
Whole data set: some 2,900 compounds, median “NF-kB SEAP reporter activity, fold change vs agonist alone” near 0.99, cut for the highest 2% near 2.6. The sample as a whole holds a higher share of the highest values than the screen did.

Assays:
RAW-Dual [1] = experiment: NF-kB SEAP reporter activity, fold change vs agonist alone; higher = enhanced NF-kB activity; conditions: library stock concentration (final ~1000-fold dilution): 10 mM, cytotoxicity flag (confluency mask): not cytotoxic
How it was run: (§1)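 Supernatant from RAW-Dual macrophages was read after 20 hours for IRF by QuantiLuc luminescence and for NF-κB by QuantiBlue absorbance at 620 nm. The cells (50,000 cells/well in DMEM, 384-well plates, 37 °C, 5% CO2) had received 50 nL of library stock by pin tool and, 1 h later, a PRR agonist. Reporter activity is expressed relative to agonist-alone wells as fold change, and wells were flagged cytotoxic if IncuCyte confluency was under 70% of agonist controls in both mask sets.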

RAW-Dual [2] = experiment: NF-kB SEAP reporter activity, fold change vs agonist alone; cytotoxicity flag (confluency mask): not cytotoxic; higher = enhanced NF-kB activity
How it was run: as §1

[3] = agonist: ODN 1826 (TLR9) 0.5 ug/mL
[4] = agonist: Pam2CSK4 (TLR2/6) 0.1 ug/mL
[5] = agonist: Pam3CSK4 (TLR2/1) 0.1 ug/mL

Row | SMILES | NF-kB SEAP reporter activity (RAW-Dual [1]; agonist: Imiquimod (TLR7) […]) | NF-kB SEAP reporter activity (RAW-Dual [1]; agonist: MPLA (TLR4) […]) | NF-kB SEAP reporter activity (RAW-Dual [2]; agonist: LPS (TLR4) 0.1 ug/mL) | NF-kB SEAP reporter activity (RAW-Dual [2]; [3]) | NF-kB SEAP reporter activity (RAW-Dual [2]; [4]) | NF-kB SEAP reporter activity (RAW-Dual [2]; [5])
1 | CSCC(N)C(=O)O (stereo not given) (library stock concentration (final ~1000-fold dilution): 10 mM) |  |  | 1.3 | 1.03 | 1.12 | 1.08
2 | O=C(/C=C/c1cccnc1)NCCCCC1CCN(C(=O)c2ccccc2)CC1 (library stock concentration (final ~1000-fold dilution): 10 mM) |  |  | 0.56 | 1.07 | 0.67 | 0.537
3 | O=C1c2cccc3c2C(CCC3)CN1C1CN2CCC1CC2 (stereo not given) (library stock concentration (final ~1000-fold dilution): 10 mM) |  |  | 1.5 | 0.937 | 0.587 | 0.339
4 | COc1ccc(C2OCC3C(c4cc(OC)c(OC)c(OC)c4)OCC23)cc1OC (stereo not given) (library stock concentration (final ~1000-fold dilution): 10 mM) |  |  | 1.2 | 1 | 1.01 | 1.71
5 | COC1(c2sc3c(N4CCOCC4)nc(-c4cnc(N)nc4)nc3c2C)COC1 (library stock concentration (final ~1000-fold dilution): 10 mM) |  |  | 1.46 | 0.707 | 0.459 | 0.608
6 | O=C(/C=C/c1cccnc1)NCCCCC1CCN(C(=O)c2ccccc2)CC1 | 1.06 | 0.719 |  |  |  | 
7 | COc1ccc(C2OCC3C(c4cc(OC)c(OC)c(OC)c4)OCC23)cc1OC (stereo not given) | 0.813 | 1.03 |  |  |  | 
8 | O=C(/C=C/c1cccnc1)c1ccncc1 (library stock concentration (final ~1000-fold dilution): 10 mM) |  |  | 1.03 | 0.938 | 1.21 | 1.05
9 | O=C(/C=C/c1cccnc1)c1ccncc1 | 0.871 | 0.953 |  |  |  | 
10 | Nc1ccc(F)cc1NC(=O)c1ccc(CNC(=O)/C=C/c2cccnc2)cc1 (library stock concentration (final ~1000-fold dilution): 10 mM) |  |  | 3.7 | 3.18 | 0.749 | 1.53
11 | O=C1c2cccc3c2C(CCC3)CN1C1CN2CCC1CC2 (stereo not given) | 0.886 | 1.17 |  |  |  | 
12 | Nc1ccc(F)cc1NC(=O)c1ccc(CNC(=O)/C=C/c2cccnc2)cc1 | 1.65 | 1.89 |  |  |  | 
13 | CSCC(N)C(=O)O (stereo not given) | 0.816 | 0.97 |  |  |  | 
